An excerpt weighted towards active compounds, which were near 2.9% of everything screened.
CF NFkB block: blocks PAF-induced NF-kB reporter in cystic fibrosis cells | 360,000 tested, 0.86% active | KKLEB NF-kB-GFP reporter, GFP fluorescence overnight | inhibition, % at 5 µM;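 active = at least 50% inhibition at 5 µM, scaled per plate between neutral and stimulator controls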;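 also: PAF is a Pseudomonas aeruginosa culture filtrate used as stimulus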
KKLEB tox: CF airway cell cytotoxicity counter-screen. AID 602141. activity change (cytotoxicity), % at 5 µM. 360,000 tested, 0.36% active. KKLEB CF airway cells viability, ATPlite luminescence, overnight; stronger effect = lower value; cells stimulated with P. aeruginosa culture filtrate;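 active = corrected activity change at or below -50% at 5 µM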
MITF TRPM1 inh: inhibitors of MITF-driven TRPM1 promoter in melanoma cells. AID 488899. inhibition, % at 12.5 µM. SK-MEL-5 TRPM1 promoter luciferase, 24 h. 330,000 tested, 0.83% active;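 active = mean inhibition across replicates of 60% or more, whatever share of single replicates reaches that level; inconclusive = some that reach 60%, reason not given; inactive = mean inhibition across replicates below 60%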
LMP1 NFkB inh: inhibitors of Epstein-Barr LMP1-induced NF-kappaB reporter | 350,000 tested, 0.69% active | LMP1-induced NF-kappaB luciferase reporter cells, luminescence | inhibition, % at 12.5 µM; in the data active = inhibition above about 41%; inconclusive = no clear call, values can overlap the other calls
Peg3 prom inh: reduces Peg3 promoter-driven luciferase expression in HeLa; HeLa PEG-Prom luciferase reporter, luminescence, overnight; AID 588405; 360,000 tested, 1.7% active; inhibition, % at 20 µM;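 active = inhibition of at least 50% at 20 µM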
Shn3 3UTR inh: Schnurri-3 reporter inhibition in Clone20 osteoblasts; AID 588674; 360,000 tested, 0.52% active; inhibition, % at 12.5 µM; Clone20 osteoblast Shn3 3'UTR firefly luciferase, 24 h;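 active = mean inhibition of at least 75% with every replicate also reaching 75%; inconclusive = mean inhibition at least 75% but some replicate below; inactive = mean inhibition below 75%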
Of the large screens only hits and unclear results are named; the others gave an inactive call.

Cc1cc(NC(=O)CSc2nc3cc(Cl)ccc3c(=O)n2C(C)C)no1	none
CC1(C)Cc2c(c(N3CCOCC3)nc3snc(Br)c23)CO1	Peg3 prom inh 92
Cc1cc(C)nc(/N=C(\N)Nc2ccc(OCCC(C)C)cc2)n1	MITF TRPM1 inh 65, Peg3 prom inh 107
COc1ccccc1-c1cc2nc(-c3ccccc3)cc(N3CCN(C(=O)c4ccoc4)CC3)n2n1	Peg3 prom inh 81 (no result: MITF TRPM1 inh)
COc1ccc(C(NC(=O)c2cccnc2)c2cc(Cl)c3cccnc3c2O)cc1OC (centres undefined)	Shn3 3UTR inh 93
COc1ccc(C(C)(C)C)cc1NC(=O)COC(=O)CN1C(=O)NC2(CCCCC2C)C1=O (centres undefined)	none
CC(c1nc2ccccc2c(=O)[nH]1)N1CCN(S(=O)(=O)c2ccc(F)c(Cl)c2)CC1 (centres undefined)	none (no result: MITF TRPM1 inh)
CN1CCN(CCCN2c3ccccc3Sc3ccc(Cl)cc32)CC1	Peg3 prom inh 62.8
CC(C)C(=O)N1CCCC1(C)C(=O)Nc1ccccc1 (centres undefined)	none (no result: MITF TRPM1 inh, LMP1 NFkB inh)
Cc1ccc(NC(=O)c2ccc3c(c2)OCCO3)nc1	LMP1 NFkB inh 50
COc1ccc(S(=O)(=O)N(C)C[C@H]2Oc3ccc(NS(=O)(=O)c4ccc(F)cc4)cc3C(=O)N([C@H](C)CO)C[C@@H]2C)cc1	none
COc1cccc(-c2csc3ncnc(Sc4nnnn4C)c23)c1	MITF TRPM1 inh 71, LMP1 NFkB inh 75, Peg3 prom inh 88
O=C(/C=C/c1ccc(Br)cc1)NCCCn1ccnc1	none
CCOc1cc(/C=C2\CCC/C(=C\c3cc(Cl)c(O)c(OCC)c3)C2=O)cc(Cl)c1O	CF NFkB block 52, KKLEB tox -50, MITF TRPM1 inh 72, Peg3 prom inh 81
O=S(=O)(c1ccc2c(c1)OCCO2)N1CCN(c2ncnc3sccc23)CC1	Shn3 3UTR inh 89
Nn1cnnc1SCC(=O)Nc1ccc(C2CCCCC2)cc1	none
CN1CCN(C(=O)CCN2C(=O)/C(=C/c3ccccc3Cl)SC2=S)CC1	Peg3 prom inh 59
CCCCC#Cc1ccc2c(c1)COc1c3ccccc3nn1-2	none
O=C(O)c1cccc(N/N=C/c2cc(Br)cc(Br)c2O)c1	none
COc1ccc(N2C[C@H](CSC)[C@@H](CC(=O)Nc3ccccc3)C2=O)cc1	none (no result: MITF TRPM1 inh)
Cc1ccc(C(=O)NCCc2ccncc2)cc1	none
O=C(Nc1cccc(Cl)c1)c1ccc2sc([C@H]3C[C@H](O)[C@@H](CO)O3)nc2c1	none (no result: MITF TRPM1 inh, LMP1 NFkB inh)
O=C1CN(C(=O)COC(=O)COc2ccccc2)c2ccccc2N1	none
CCc1nc2c(OCCC3CCCCC3)cccn2c1N(C)C(=O)c1ccc(C)cc1	none (no result: MITF TRPM1 inh, LMP1 NFkB inh)
CCN1/C(=C\C(=S)Nc2ccccc2)Sc2ccccc21	none
COc1ccc(CNC(=O)c2c(N)n(CCCN3CCOCC3)c3nc4ccccc4nc23)cc1	Peg3 prom inh 70
CC1(C(=O)NCCc2ccccc2)Cc2c(-c3ccccc3)ccnc2O1 (centres undefined)	none (no result: MITF TRPM1 inh, LMP1 NFkB inh)
C[C@]12CCC(=O)C=C1CC[C@@H]1[C@@H]2[C@@H](O)C[C@@]2(C)[C@H]1CC[C@]2(O)C(=O)COC(=O)CCC(=O)O	CF NFkB block 74.8
CCOc1ccc(NC(=O)N(c2ccccc2)c2ccccc2)cc1	none
CSc1ccc(CN2CCC2(C)C(=O)Nc2cccc(Oc3ccccc3)c2)cc1 (centres undefined)	none (no result: MITF TRPM1 inh, LMP1 NFkB inh)
COc1cccc(CNCCc2c[nH]c3ccccc23)c1OCc1ccccc1	MITF TRPM1 inh 94, Peg3 prom inh 105, Shn3 3UTR inh inconclusive
COc1cccc(NC(=S)NC(Cc2ccccc2)c2ccccc2)c1 (centres undefined)	none (no result: MITF TRPM1 inh)
Cc1ccc(NC(=O)c2csc(-c3ccccc3)c2C)cc1	KKLEB tox -54, LMP1 NFkB inh 45
CC(=O)Nc1cc(-c2cccnc2)cn2c(-c3ccc(F)cc3)cnc12	none (no result: MITF TRPM1 inh, LMP1 NFkB inh)
Cc1cc(CN(C)C(=O)CC2C(=O)NCCN2Cc2ccc(-c3ccccc3)cc2)on1 (centres undefined)	none
O=C(/C=C/[C@H]1O[C@@H](n2cnc3c(NC(=O)c4ccccc4)ncnc32)[C@H](O)[C@@H]1O)NCCCN1CCCC1=O	none (no result: MITF TRPM1 inh, LMP1 NFkB inh)
CCCCNc1c(-c2cccc(-c3ccc(OC)cc3)c2)nc2cc(C)ccn12	Peg3 prom inh 89, Shn3 3UTR inh 87
O=C(NC(c1ccc(F)cc1)c1ccc2ccccc2n1)C1CCN(CCOc2ccc(Cl)cc2)CC1 (centres undefined)	Peg3 prom inh 95.7 (no result: MITF TRPM1 inh, LMP1 NFkB inh)
CN(C(=O)/C=C/c1ccc([N+](=O)[O-])s1)c1ccccc1	MITF TRPM1 inh 69
O=[N+]([O-])/C=C\c1ccc(N2CCCC2)c(F)c1	MITF TRPM1 inh 93.6, Peg3 prom inh 101.1
O=[N+]([O-])/C=C/c1cn(Cc2ccc(F)cc2)c2ccccc12	Peg3 prom inh 53
O=C(O)c1cccc(N/N=C/c2ccc(-c3ccccc3)cc2)c1	none
CCC1CCCCN1S(=O)(=O)c1ccc(C(=O)Nc2nnc(C3CC3)o2)cc1 (centres undefined)	none
O=C(CN1C(=O)/C(=C/c2ccccc2)SC1=S)N1CCN(CCc2ccccn2)CC1	Peg3 prom inh 74
Cc1ccc([C@H]2C[C@H](O)[C@@H](n3cc(C4CC4)nn3)CN2Cc2cccs2)cc1	none (no result: MITF TRPM1 inh)
CC1(C(=O)NC2CCCC2)CCC(=O)N1CCCn1ccnc1 (centres undefined)	none (no result: MITF TRPM1 inh, LMP1 NFkB inh)
c1ccc2c(Nc3nc(-c4ccncc4)nc4ccccc34)cccc2c1	none (no result: MITF TRPM1 inh, LMP1 NFkB inh)
Cc1cccc(N=Nc2ccc(O)c3ncccc23)c1	MITF TRPM1 inh 71, LMP1 NFkB inh 52, Shn3 3UTR inh 87
Cc1ccccc1-c1nnc(SC(C)C(=O)NC2CCCC2)o1 (centres undefined)	none
COc1ccccc1CCNC(=O)c1cc(-c2ccccn2)nc2ccccc12	Peg3 prom inh 51
Cc1cc(=O)[nH]c(SCC(=O)c2ccc3c(c2)NC(=O)CO3)n1	none
Cc1cc(N2CCN(C(=O)c3ccco3)CC2)n2ncc(-c3ccccc3)c2n1	none
CC(=O)c1c(O)cc(O)cc1CC(=O)O	none
Cc1cc2c(cc1C)N(C(=O)CCl)CCN2C(=O)CCl	MITF TRPM1 inh 94, Peg3 prom inh 109
Cc1cc(C)c2nc(N3CCC(C(=O)NCCCN4CCCCC4)CC3)sc2c1	MITF TRPM1 inh 69, Peg3 prom inh 70
NS(=O)(=O)c1ccc(Sc2nc3ccccc3s2)c([N+](=O)[O-])c1	CF NFkB block 82.5, KKLEB tox -52.6, LMP1 NFkB inh 70.3 (no result: Shn3 3UTR inh)

From PubChem BioAssay
